Experimental data published in PubChem BioAssay.

Experiment: compound effects on multiple myeloma cell viability – MM1S, calcein-AM fluorescence, 48 h, basal, profiling panel (AID 1165); also: test concentration not given here
Conditions: higher = more signal

Structure (SMILES)	z-score
COC(=O)Cn1c(C(=O)N2CCCC2)cc2c1C[C@H]1CN(C(=O)c3ccccc3)[C@@](Cc3ccccc3)(C(=O)OC)[C@@H]21	0.875
O=C1C[C@@](C(=O)NCCN2CCOCC2)(c2ccc([N+](=O)[O-])cc2)[C@@H](c2ccc(CO)cc2)N1C1CCCCC1	0.324
CC(=O)NCCCC[C@@H]1NC(=O)[C@H]2C[C@@H](C(=O)NCCCCCCN(C)C)[C@@H](c3cccc(OCCO)c3)N2C1=O	0.27
CC(C)(C)OC(=O)CC[C@]1(C(=O)N2CCCCC2)N=C(c2ccc(OCCCO)cc2)O[C@H]1c1ccccc1	0.523
CC(=O)NCCCC[C@@H]1NC(=O)[C@H]2C[C@@H](C(=O)NCCCCCCN(C)C)[C@@H](c3ccc(O)cc3)N2C1=O	-0.327
O=C1C2C=CC(C(O)Cc3ccccc3)N(Nc3ccc([N+](=O)[O-])cc3)C2C(=O)N1c1ccccc1 (stereo unspecified)	0.568
C=C(COC)C(=O)CC[C@H](OC(=O)c1ccccc1-c1ccccc1C(=O)O)c1cccc(OCCO)c1	-1.12
C=CC[C@@]1(C(=O)NCC(O)CO)N=C(c2ccc(OCCCO)cc2)O[C@@H]1c1ccccc1CN=[N+]=[N-] (stereo partly specified)	0.92
O=C(CS)NCCCCCCNC(=O)[C@@H]1C[C@@H]2C(=O)N[C@@H](Cc3ccccc3)C(=O)N2[C@@H]1c1ccc(O)cc1	-0.0227
C=CC[C@]1(C(=O)N2CCCCC2)N=C(c2ccc(OCCCO)cc2)O[C@H]1c1ccccc1N=[N+]=[N-]	-1.56
COC(=O)[C@@]1(Cc2ccc(OC)cc2)[C@H]2c3cc(C(=O)N(C)C)n(Cc4ccc(C)c(F)c4F)c3C[C@H]2CN1C(=O)c1ccccc1	-1.34
[N-]=[N+]=NCc1ccccc1C[C@]1(C(=O)N2CCCCC2)N=C(c2ccc(OCCCO)cc2)O[C@H]1c1ccccc1CN=[N+]=[N-]	-2.92
CC(C)[Si](OCC[C@H]1O[C@]2(C(=O)N(Cc3ccccc3)c3ccccc32)[C@@H](C)[C@@H]1[Si](C)(C)O)(C(C)C)C(C)C	-0.64
C=CCC(OC(C)=O)[C@@H]1[C@@H](N(Cc2ccc(-c3cccc(C(F)(F)F)c3)o2)C(=O)Cc2ccc(F)cc2)c2cc(OCCCO)ccc2N1C(=O)c1ccc(-c2ccccc2)cc1 (stereo partly specified)	1.16
C=C[C@H](OC)[C@@H](OC(=O)Nc1ccc(SC)cc1)c1ccc(O)c(F)c1	-0.913
O=C1O[C@H](c2ccccc2)[C@H](c2ccccc2)N2[C@H]1[C@@H](C(=O)NC[C@H](O)c1ccccc1)[C@]1(C(=O)Nc3ccc(C#CC4(O)CCCCCC4)cc31)[C@H]2c1ccc(OCCO)cc1	-1.29
CC(C)C[C@@H]1NC(=O)[C@H](CC(C)C)NC(=O)[C@@]23C(=O)N[C@@H](Cc4ccccc4)C2[C@H](C)[C@@]2(C)O[C@H]2C3/C=C/CC/C=C/CNC1=O (stereo partly specified)	-1.66
O=C1NC(=O)C2C1C=CC(C(O)C=Cc1ccc([N+](=O)[O-])cc1)N2Nc1ccccn1 (stereo unspecified)	-0.141

Structure (SMILES)	z-score
NC(=O)NCC#Cc1ccc2c(c1)[C@]1(C(=O)N2)[C@H](C(N)=O)[C@H]2C(=O)O[C@H](c3ccccc3)[C@H](c3ccccc3)N2[C@@H]1c1ccccc1OCCO	-0.211
CCOC(=O)C[C@H]1[C@H](OC(=O)c2cc3ccccc3oc2=O)[C@@H](NC(=O)C2CCCCC2)c2cc(OCCCO)ccc2N1C(=O)c1ccc2ccccc2n1	0.0733
COc1cc2c(cc1OC)CN(C(=O)[C@H]1[C@@H]3C(=O)O[C@@H](c4ccccc4)[C@@H](c4ccccc4)N3[C@@H](c3ccc(O)cc3)[C@]13C(=O)Nc1ccc(C#CC4(O)CCCCCC4)cc13)CC2	-0.369
O=C1OCCC/C=C\[C@H]2OC34C=CCN(CCN5CCOCC5)C(=O)[C@H]3N(CCCCCO)C(=O)[C@@H]4C12 (stereo partly specified)	1.1
C[N+](C)(C)CCCCNC(=O)[C@H]1C[C@H]2C(=O)NCC(=O)N2[C@H]1c1cccc(OCCO)c1	-0.0358
O=C1C[C@@](C(=O)NC2CC2)(c2ccc([N+](=O)[O-])cc2)[C@@H](c2ccc(CO)cc2I)N1CC12CC3CC(CC(C3)C1)C2	-3.83
C=C(CCCC)/C(=C/C[C@@H](OC(=O)c1ccncc1)c1cccc(OCCO)c1)c1cc(C(=O)OC)ccc1OC	-2.25
Cc1ccc(S[C@]2(C(=O)NCCCN(C)C)CC(=O)N(Cc3ccccc3)[C@@H]2c2ccc(CO)cc2I)cc1	-3.64
O=C1O[C@H](c2ccccc2)[C@H](c2ccccc2)N2[C@H]1[C@@H](C(=O)Nc1nc3ccccc3s1)[C@]1(C(=O)Nc3ccc(C#CC4(O)CCCCCC4)cc31)[C@H]2c1ccc(O)cc1	-2.98
O=C(NCc1ccccc1)[C@@]1(Cc2ccccc2)COC(c2ccc(OCCCO)cc2)=N1	-3.58
C=C(CCCC)/C(=C/C[C@@H](OC(=O)c1ccncc1)c1ccc(CO)o1)c1cnc2ccccc2c1	-2.48
O=C1C2C=CC(C(O)C#Cc3ccccc3)N(Nc3ccccc3)C2C(=O)N1c1ccccc1 (stereo unspecified)	0.0195
CCCC=C(CCC)[C@@H](NC(=O)c1ccc(C(F)(F)F)cc1)c1ccccc1	-2.51
COc1ccc(NN2C(C(O)c3cc(OC)c(OC)c(OC)c3)C=CC3C(=O)N(C4CCCCC4)C(=O)C32)cc1 (stereo unspecified)	0.651
C#CCCCON=C1C[C@@H](O)[C@@H](O)[C@@H]2[C@@H]3C(=O)N(Cc4ccc5c(c4)OCO5)C(=O)[C@@H]3CC[C@@H]12	1.03
COC(=O)C1=CC(c2ccc(CO)cc2)=CC(c2cccs2)N(Cc2cccc(OC(F)(F)F)c2)C=C1C(=O)OC (stereo unspecified)	-1.63
O=C1O[C@H](c2ccccc2)[C@H](c2ccccc2)N2[C@H]1[C@@H](C(=O)NC[C@H](O)c1ccccc1)[C@]1(C(=O)Nc3ccc(C#CC4=CCCCC4)cc31)[C@H]2c1ccc(OCCO)cc1	-1.24
CC[C@H]1C2=C3C(CC[C@H]4C(OC)OC[C@](C)([C@@H]34)N(C(=O)OC(C)(C)C)C2)C(CO)C1CO (stereo partly specified)	1
